How the values were obtained:
Conditions in all cases: concentration: 1 μM, replicates: in singlicate; n = 1
DCAMKL2 = system: T1, DCAMKL2
T1 construct: gene DCLK2

DCAMKL3 = system: T2, DCAMKL3
T2 construct: gene DCLK3

DDR1 = system: DDR1
DDR2 = system: DDR2
DLK = system: T3, DLK
T3 construct: gene MAP3K12

DMPK2 = system: T4, DMPK2
T4 construct: gene CDC42BPG

DMPK = system: DMPK
DRAK1 = system: T5, DRAK1
T5 construct: gene STK17A

DRAK2 = system: T6, DRAK2
T6 construct: gene STK17B

DYRK1A = system: DYRK1A
DYRK1B = system: DYRK1B
DYRK2 = system: DYRK2
EGFR = system: EGFR
EIF2AK1 = system: EIF2AK1
EPHA1 = system: EPHA1
EPHA2 = system: EPHA2
EPHA3 = system: EPHA3
EPHA4 = system: EPHA4
EPHA5 = system: EPHA5
EPHA6 = system: EPHA6
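Further: KINOMEscan kinase panel screen.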

SMILES: Cn1cc(-c2[nH]c3cc(NC(=O)[C@H](N)C4CCCCC4)cc4c3c2C=NNC4=O)cn1
- %Inh (DCAMKL2): 24%
- %Inh (DCAMKL3): 99.4%
- %Inh (DDR1): 0%
- %Inh (DDR2): 39%
- %Inh (DLK): 94.8%
- %Inh (DMPK2): 0%
- %Inh (DMPK): 82%
- %Inh (DRAK1): 99.6%
- %Inh (DRAK2): 99.9%
- %Inh (DYRK1A): 79%
- %Inh (DYRK1B): 0%
- %Inh (DYRK2): 92.3%
- %Inh (EGFR): 81%
- %Inh (EIF2AK1): 0%
- %Inh (EPHA1): 25%
- %Inh (EPHA2): 1%
- %Inh (EPHA3): 56%
- %Inh (EPHA4): 11%
- %Inh (EPHA5): 12%
- %Inh (EPHA6): 14%

SMILES: O=C(Nc1cccc(-c2nn3ncccc3c2-c2ccnc(Nc3ccccc3)n2)c1)c1c(F)cccc1F [GSK198271]
- %Inh (DCAMKL2): 0%
- %Inh (DCAMKL3): 20%
- %Inh (DDR1): 100%
- %Inh (DDR2): 91.8%
- %Inh (DLK): 8%
- %Inh (DMPK2): 99.8%
- %Inh (DMPK): 0%
- %Inh (DRAK1): 0%
- %Inh (DRAK2): 0%
- %Inh (DYRK1A): 18%
- %Inh (DYRK1B): 100%
- %Inh (DYRK2): 26%
- %Inh (EGFR): 100%
- %Inh (EIF2AK1): 52%
- %Inh (EPHA1): 42%
- %Inh (EPHA2): 10%
- %Inh (EPHA3): 4%
- %Inh (EPHA4): 0%
- %Inh (EPHA5): 0%
- %Inh (EPHA6): 8%

SMILES: Cl.Cl.NCC(C(=O)Nc1cc(Br)c(-c2ccnc3[nH]ccc23)s1)c1ccccc1 (stereo not drawn) [GSK1269851]
- %Inh (DCAMKL2): 3%
- %Inh (DCAMKL3): 0%
- %Inh (DDR1): 0%
- %Inh (DDR2): 0%
- %Inh (DLK): 4%
- %Inh (DMPK2): 0%
- %Inh (DMPK): 27%
- %Inh (DRAK1): 98.8%
- %Inh (DRAK2): 0%
- %Inh (DYRK1A): 50%
- %Inh (DYRK1B): 33%
- %Inh (DYRK2): 78%
- %Inh (EGFR): 27%
- %Inh (EIF2AK1): 0%
- %Inh (EPHA1): 83%
- %Inh (EPHA2): 4%
- %Inh (EPHA3): 48%
- %Inh (EPHA4): 28%
- %Inh (EPHA5): 0%
- %Inh (EPHA6): 32%

SMILES: CC(=O)Nc1nc2cnc(Nc3cc(NC(=O)c4cccc(C5(C#N)CC5)c4Cl)ccc3C)nc2s1
- %Inh (DCAMKL2): 0%
- %Inh (DCAMKL3): 0%
- %Inh (DDR1): 100%
- %Inh (DDR2): 99.4%
- %Inh (DLK): 0%
- %Inh (DMPK2): 0%
- %Inh (DMPK): 0%
- %Inh (DRAK1): 0%
- %Inh (DRAK2): 10%
- %Inh (DYRK1A): 0%
- %Inh (DYRK1B): 67%
- %Inh (DYRK2): 8%
- %Inh (EGFR): 0%
- %Inh (EIF2AK1): 0%
- %Inh (EPHA1): 70%
- %Inh (EPHA2): 79%
- %Inh (EPHA3): 50%
- %Inh (EPHA4): 59%
- %Inh (EPHA5): 3%
- %Inh (EPHA6): 56%

SMILES: Cc1ccc(C(=O)Nc2ccc(Nc3ccnc4cc(-c5nccs5)ccc34)cc2O)cc1.Cl [GW494702]
- %Inh (DCAMKL2): 0%
- %Inh (DCAMKL3): 0%
- %Inh (DDR1): 22%
- %Inh (DDR2): 46%
- %Inh (DLK): 69%
- %Inh (DMPK2): 0%
- %Inh (DMPK): 0%
- %Inh (DRAK1): 5%
- %Inh (DRAK2): 0%
- %Inh (DYRK1A): 3%
- %Inh (DYRK1B): 0%
- %Inh (DYRK2): 0%
- %Inh (EGFR): 45%
- %Inh (EIF2AK1): 6%
- %Inh (EPHA1): 8%
- %Inh (EPHA2): 15%
- %Inh (EPHA3): 0%
- %Inh (EPHA4): 9%
- %Inh (EPHA5): 0%
- %Inh (EPHA6): 15%

SMILES: COc1cc(Nc2nccc(N3CCC(NC(=O)Nc4cccc(C(C)=O)c4)C3)n2)cc(OC)c1OC (stereo not drawn) [GSK1379753]
- %Inh (DCAMKL2): 0%
- %Inh (DCAMKL3): 0%
- %Inh (DDR1): 6%
- %Inh (DDR2): 8%
- %Inh (DLK): 42%
- %Inh (DMPK2): 25%
- %Inh (DMPK): 0%
- %Inh (DRAK1): 0%
- %Inh (DRAK2): 10%
- %Inh (DYRK1A): 14%
- %Inh (DYRK1B): 67%
- %Inh (DYRK2): 21%
- %Inh (EGFR): 22%
- %Inh (EIF2AK1): 0%
- %Inh (EPHA1): 5%
- %Inh (EPHA2): 0%
- %Inh (EPHA3): 0%
- %Inh (EPHA4): 3%
- %Inh (EPHA5): 0%
- %Inh (EPHA6): 8%

SMILES: Cc1cccc(Nc2nc(N[C@H]3CCNC3)ncc2C(N)=O)c1.Cl [GSK2197149]
- %Inh (DCAMKL2): 30%
- %Inh (DCAMKL3): 0%
- %Inh (DDR1): 0%
- %Inh (DDR2): 0%
- %Inh (DLK): 35%
- %Inh (DMPK2): 4%
- %Inh (DMPK): 0%
- %Inh (DRAK1): 53%
- %Inh (DRAK2): 22%
- %Inh (DYRK1A): 24%
- %Inh (DYRK1B): 12%
- %Inh (DYRK2): 32%
- %Inh (EGFR): 50%
- %Inh (EIF2AK1): 22%
- %Inh (EPHA1): 0%
- %Inh (EPHA2): 0%
- %Inh (EPHA3): 45%
- %Inh (EPHA4): 8%
- %Inh (EPHA5): 0%
- %Inh (EPHA6): 7%

SMILES: O=C(O)C(F)(F)F.O=C(O)C(F)(F)F.O=c1[nH]ccc2nc(N[C@@H]3CCCNC3)nc(Nc3ccc(S(=O)(=O)N4CCOCC4)cc3)c12 [GSK2177277]
- %Inh (DCAMKL2): 100%
- %Inh (DCAMKL3): 99.5%
- %Inh (DDR1): 18%
- %Inh (DDR2): 82%
- %Inh (DLK): 95.6%
- %Inh (DMPK2): 92.7%
- %Inh (DMPK): 99.7%
- %Inh (DRAK1): 98.4%
- %Inh (DRAK2): 94%
- %Inh (DYRK1A): 84%
- %Inh (DYRK1B): 0%
- %Inh (DYRK2): 59%
- %Inh (EGFR): 45%
- %Inh (EIF2AK1): 21%
- %Inh (EPHA1): 25%
- %Inh (EPHA2): 28%
- %Inh (EPHA3): 98.9%
- %Inh (EPHA4): 57%
- %Inh (EPHA5): 32%
- %Inh (EPHA6): 62%

SMILES: CCCCc1nn2ncccc2c1-c1ccnc(Nc2ccc(N3CCN(C)CC3)cc2)n1 [GW684941]
- %Inh (DCAMKL2): 25%
- %Inh (DCAMKL3): 2%
- %Inh (DDR1): 100%
- %Inh (DDR2): 96.2%
- %Inh (DLK): 47%
- %Inh (DMPK2): 50%
- %Inh (DMPK): 0%
- %Inh (DRAK1): 5%
- %Inh (DRAK2): 0%
- %Inh (DYRK1A): 17%
- %Inh (DYRK1B): 20%
- %Inh (DYRK2): 3%
- %Inh (EGFR): 81%
- %Inh (EIF2AK1): 0%
- %Inh (EPHA1): 88%
- %Inh (EPHA2): 42%
- %Inh (EPHA3): 9%
- %Inh (EPHA4): 29%
- %Inh (EPHA5): 0%
- %Inh (EPHA6): 40%

Source: publication PMC5540273 (PLoS ONE, 2017)
